In the supplement of paper PMC7724964:

T1: CAPNS1 1-268 EF-hand_8+EF-hand_5 (domain begin residue: 1, domain end residue: 268), P04632
T1 chain: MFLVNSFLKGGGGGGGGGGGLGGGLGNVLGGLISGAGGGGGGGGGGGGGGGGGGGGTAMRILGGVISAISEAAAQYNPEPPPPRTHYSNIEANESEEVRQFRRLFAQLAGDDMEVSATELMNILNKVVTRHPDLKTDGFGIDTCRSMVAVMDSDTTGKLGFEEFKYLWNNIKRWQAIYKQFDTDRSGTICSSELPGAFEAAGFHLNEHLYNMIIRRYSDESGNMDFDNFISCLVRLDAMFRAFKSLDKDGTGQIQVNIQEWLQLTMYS

T2: BTN1A1 285-479 SPRY (domain begin residue: 285, domain end residue: 479), Q13410
T2 chain: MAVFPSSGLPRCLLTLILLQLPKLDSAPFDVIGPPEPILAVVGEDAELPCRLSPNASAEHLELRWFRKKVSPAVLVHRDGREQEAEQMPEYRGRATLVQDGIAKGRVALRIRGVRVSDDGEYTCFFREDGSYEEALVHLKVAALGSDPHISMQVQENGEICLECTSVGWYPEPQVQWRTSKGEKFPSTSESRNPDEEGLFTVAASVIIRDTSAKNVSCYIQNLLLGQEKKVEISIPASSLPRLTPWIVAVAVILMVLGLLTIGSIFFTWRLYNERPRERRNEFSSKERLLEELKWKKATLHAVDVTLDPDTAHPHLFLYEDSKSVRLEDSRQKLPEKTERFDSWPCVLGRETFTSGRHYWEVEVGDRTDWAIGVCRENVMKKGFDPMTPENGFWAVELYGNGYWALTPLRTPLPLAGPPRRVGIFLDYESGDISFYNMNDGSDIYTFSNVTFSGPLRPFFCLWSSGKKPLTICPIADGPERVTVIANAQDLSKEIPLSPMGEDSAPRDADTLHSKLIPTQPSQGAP

T3: ALDOA 1-364 Glycolytic (domain begin residue: 1, domain end residue: 364), P04075
T3 chain: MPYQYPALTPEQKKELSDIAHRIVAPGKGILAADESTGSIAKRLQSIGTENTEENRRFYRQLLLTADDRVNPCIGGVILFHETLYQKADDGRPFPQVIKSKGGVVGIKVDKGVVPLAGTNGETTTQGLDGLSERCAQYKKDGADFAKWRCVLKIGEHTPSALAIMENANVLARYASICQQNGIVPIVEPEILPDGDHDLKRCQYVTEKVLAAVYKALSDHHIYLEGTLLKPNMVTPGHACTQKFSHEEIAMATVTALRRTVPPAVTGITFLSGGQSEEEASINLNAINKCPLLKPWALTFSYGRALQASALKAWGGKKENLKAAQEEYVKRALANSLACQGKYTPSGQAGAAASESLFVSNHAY

T4: ARFGEF2 639-829 Sec7 (domain begin residue: 639, domain end residue: 829), Q9Y6D5
T4 chain: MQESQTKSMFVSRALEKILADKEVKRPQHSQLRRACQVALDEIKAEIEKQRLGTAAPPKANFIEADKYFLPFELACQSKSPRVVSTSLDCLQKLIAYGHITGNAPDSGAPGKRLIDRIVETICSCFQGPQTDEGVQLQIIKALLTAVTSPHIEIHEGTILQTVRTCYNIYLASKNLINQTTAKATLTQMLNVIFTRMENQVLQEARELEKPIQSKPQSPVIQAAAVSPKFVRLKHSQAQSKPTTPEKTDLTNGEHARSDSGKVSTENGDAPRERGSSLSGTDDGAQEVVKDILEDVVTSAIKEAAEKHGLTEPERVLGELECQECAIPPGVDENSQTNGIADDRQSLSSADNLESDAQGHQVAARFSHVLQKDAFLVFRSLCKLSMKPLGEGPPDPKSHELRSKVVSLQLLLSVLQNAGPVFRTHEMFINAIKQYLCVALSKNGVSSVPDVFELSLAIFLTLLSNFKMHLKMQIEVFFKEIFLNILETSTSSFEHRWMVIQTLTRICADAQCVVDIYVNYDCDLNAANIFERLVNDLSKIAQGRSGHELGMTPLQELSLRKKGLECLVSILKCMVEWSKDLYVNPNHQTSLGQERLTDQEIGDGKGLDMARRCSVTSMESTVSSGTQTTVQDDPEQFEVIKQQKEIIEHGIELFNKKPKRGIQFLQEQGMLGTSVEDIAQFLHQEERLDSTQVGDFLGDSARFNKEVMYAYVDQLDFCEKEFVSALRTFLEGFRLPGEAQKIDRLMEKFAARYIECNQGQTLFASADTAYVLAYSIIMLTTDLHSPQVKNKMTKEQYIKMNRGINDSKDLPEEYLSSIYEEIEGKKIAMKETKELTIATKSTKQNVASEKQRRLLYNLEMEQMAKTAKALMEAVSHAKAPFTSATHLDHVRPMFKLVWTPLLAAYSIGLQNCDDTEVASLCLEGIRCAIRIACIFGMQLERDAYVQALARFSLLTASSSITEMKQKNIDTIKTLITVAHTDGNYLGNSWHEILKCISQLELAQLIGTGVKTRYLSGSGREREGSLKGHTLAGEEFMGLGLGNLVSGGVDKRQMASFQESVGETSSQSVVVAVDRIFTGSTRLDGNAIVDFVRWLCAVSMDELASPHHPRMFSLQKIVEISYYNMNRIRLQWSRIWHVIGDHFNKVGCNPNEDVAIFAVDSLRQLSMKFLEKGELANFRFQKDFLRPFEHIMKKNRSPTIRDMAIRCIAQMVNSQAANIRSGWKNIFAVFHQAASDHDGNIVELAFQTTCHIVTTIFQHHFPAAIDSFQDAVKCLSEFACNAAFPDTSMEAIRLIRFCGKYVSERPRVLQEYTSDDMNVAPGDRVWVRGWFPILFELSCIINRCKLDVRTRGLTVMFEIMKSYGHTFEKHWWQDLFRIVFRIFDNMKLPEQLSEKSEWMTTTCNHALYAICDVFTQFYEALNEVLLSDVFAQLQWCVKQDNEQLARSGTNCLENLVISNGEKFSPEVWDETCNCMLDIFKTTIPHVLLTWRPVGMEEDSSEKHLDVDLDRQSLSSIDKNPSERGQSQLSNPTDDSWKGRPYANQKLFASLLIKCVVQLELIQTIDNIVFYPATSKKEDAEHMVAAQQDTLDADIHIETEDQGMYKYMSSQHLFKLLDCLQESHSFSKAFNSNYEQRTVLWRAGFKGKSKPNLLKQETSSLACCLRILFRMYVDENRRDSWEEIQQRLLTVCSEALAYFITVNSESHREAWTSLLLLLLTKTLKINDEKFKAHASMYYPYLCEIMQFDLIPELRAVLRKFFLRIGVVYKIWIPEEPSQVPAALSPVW


Target: T1, CAPNS1 1-268 EF-hand_8+EF-hand_5 …
Test: phage ELISA signal ratio (GST-PRM binding over GST background); higher = stronger binding of peptide-phage to the PRM
Method: (§1)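 Phage-displayed random hexadecapeptides (Cys-free, flanked by invariant Gly linkers, fused to the M13 P8 major coat protein) were selected over 5 rounds against GST-fused human PRM domains. Individual clones from rounds 4-5 were tested by phage ELISA, and positive clones binding the target but not GST were sequenced. Values are the ELISA signal ratio of target over background (GST); the background signal is given separately.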

| Binder | phage ELISA signal ratio |
| --- | --- |
| VNAHDMLEHWLYQDMI | 28.3 |

Target: T2, BTN1A1 285-479 SPRY (domain begin …
Test: as above
Method: as §1

| Binder | phage ELISA signal ratio |
| --- | --- |
| QTWQERQAMMMHMMQW | 15.7 |
| PKTGEPWHPWIPHWLA | 8.34 |
| LSSLETYKNHGLMFMF | 22.5 |
| GWWQSREYYMQDLMAS | 5.49 |
| FDFWQAREYHMLNMMA | 10.3 |

Target: T3, ALDOA 1-364 Glycolytic (domain begin …
Test: as above
Method: as §1

| Binder | phage ELISA signal ratio |
| --- | --- |
| EFLWDPVQEMHVMVNE | 5.28 |
| WTYESGEWNWYTEEKT | 23.9 |

Target: T4, ARFGEF2 639-829 Sec7 (domain begin …
Test: as above
Method: as §1

| Binder | phage ELISA signal ratio |
| --- | --- |
| QITMQQYVELWHAAKS | 24.1 |
